Measurements as given in the supplement of paper PMC10849652.
About 8,800 targets were measured; listed, in parts, are those with a hit and a random draw of the rest. About 0.5% of all pairs of compound and target were hits. A number with no mark means an inactive call.

Legend:
Assay in all cases: log2 fold change, soluble protein after heating vs DMSO (PISA); higher = thermal stabilisation; K562 lysate, 10 uM; active = over 0.2 and 3.5 SD of the protein, either way, in both replicates (recomputed)
[1] = compound: C1=CC=C(C=C1)[C@H](COC2=CC3=C(C=C2)NC(=O)N3)NC(=O)C4=CC=CN(C4=O)CC5=CC(=C(C=C5)F)F
How it was run: (§1)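 K562 pellets were dounce-homogenised in PBS pH 7.4 with 1 mM MgCl2, and the crude extract at 1 mg/mL protein was treated with 10 μM compound for 30 min. Aliquots were heated for 3 min across 48°C-58°C, pooled, and brought to 0.5% NP-40 at 4°C; soluble protein was the supernatant after 21,000xg for 90 min. Soluble protein was quantified by TMTpro 16plex LC-MS/MS with channel sums equalised, and reported as log2 fold change in thermal stability against DMSO controls, with values from duplicates.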

[2] = compound: CC1=C(SC2=C1C(=N[C@H](C3=NN=C(N32)C)CC(=O)N)C4=CC=C(C=C4)Cl)C
How it was run: as §1

[3] = compound: CC1=C2C(=CC=C1)N=C(N(C2=O)C3=CC=CC=C3C)CN4C=NC5=C(N=CN=C54)N
How it was run: as §1

[4] = compound: Cc1sc2c(c1C)C(c1ccc(Cl)cc1)=N[C@@H](CC(=O)OC(C)(C)C)c1nnc(C)n1-2
How it was run: as §1

[5] = compound: c1ccc([C@@H]2C[C@H]2NC2CCNCC2)cc1
How it was run: as §1

Target: MYH6 (UniProt P13533)
- log2 fold change [1]: -0.552
- log2 fold change [2]: 0.239

Target: NEDD8 (UniProt Q15843)
UniProt Q15843, sequence (Q15843 whole entry, looked up): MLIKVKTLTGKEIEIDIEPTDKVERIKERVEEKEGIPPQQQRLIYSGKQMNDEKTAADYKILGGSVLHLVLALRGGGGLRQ
- log2 fold change [1]: 0.051
- log2 fold change [2]: -0.014
- log2 fold change [3]: -0.047
- log2 fold change [4]: 0.002
- log2 fold change [5]: 0.085

Target: NGLY1 (UniProt Q96IV0)
- log2 fold change [1]: -0.011
- log2 fold change [2]: 0.002
- log2 fold change [3]: 0.016
- log2 fold change [4]: -0.018
- log2 fold change [5]: -0.07

Target: NUDT5 (UniProt Q9UKK9)
- log2 fold change [1]: 0.053
- log2 fold change [2]: -0.126
- log2 fold change [3]: -0.012
- log2 fold change [4]: -0.097
- log2 fold change [5]: -0.158

Target: MSI2 (UniProt Q96DH6)
- log2 fold change [1]: -0.007
- log2 fold change [2]: -0.007
- log2 fold change [3]: -0.001
- log2 fold change [4]: 0.048
- log2 fold change [5]: 0.071

Target: NEBL isoform 2 (UniProt O76041)
UniProt O76041, sequence (O76041 whole entry, looked up): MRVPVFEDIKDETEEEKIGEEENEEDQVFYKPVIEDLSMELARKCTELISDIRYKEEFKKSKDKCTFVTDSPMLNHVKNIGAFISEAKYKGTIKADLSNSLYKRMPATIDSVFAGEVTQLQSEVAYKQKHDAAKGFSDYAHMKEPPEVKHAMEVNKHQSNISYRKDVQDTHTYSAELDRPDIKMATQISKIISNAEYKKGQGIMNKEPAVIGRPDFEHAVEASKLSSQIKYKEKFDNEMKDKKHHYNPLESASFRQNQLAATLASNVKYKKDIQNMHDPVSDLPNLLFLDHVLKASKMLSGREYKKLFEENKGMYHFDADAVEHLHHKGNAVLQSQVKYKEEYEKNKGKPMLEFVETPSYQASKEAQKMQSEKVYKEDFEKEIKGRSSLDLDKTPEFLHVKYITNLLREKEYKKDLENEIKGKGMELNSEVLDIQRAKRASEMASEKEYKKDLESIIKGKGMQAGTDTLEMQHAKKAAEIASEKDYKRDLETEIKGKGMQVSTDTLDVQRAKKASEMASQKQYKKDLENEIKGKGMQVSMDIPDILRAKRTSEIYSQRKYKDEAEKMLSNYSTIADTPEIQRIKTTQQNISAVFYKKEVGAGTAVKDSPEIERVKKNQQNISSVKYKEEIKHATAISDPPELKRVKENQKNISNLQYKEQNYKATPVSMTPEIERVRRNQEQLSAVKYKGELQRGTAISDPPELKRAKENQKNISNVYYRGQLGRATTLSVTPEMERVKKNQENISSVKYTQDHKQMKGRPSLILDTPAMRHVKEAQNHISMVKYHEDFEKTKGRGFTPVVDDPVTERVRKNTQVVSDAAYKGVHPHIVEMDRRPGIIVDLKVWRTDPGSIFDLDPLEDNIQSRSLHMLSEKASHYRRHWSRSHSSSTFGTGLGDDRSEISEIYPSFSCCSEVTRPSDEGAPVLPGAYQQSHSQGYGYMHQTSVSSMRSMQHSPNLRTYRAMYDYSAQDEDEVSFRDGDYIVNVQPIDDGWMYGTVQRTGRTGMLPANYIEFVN
- log2 fold change [1]: -0.025
- log2 fold change [2]: -0.102
- log2 fold change [3]: 0.018
- log2 fold change [4]: -0.07
- log2 fold change [5]: -0.094

Target: NELFA (UniProt Q9H3P2)
- log2 fold change [1]: -0.055
- log2 fold change [2]: 0.033
- log2 fold change [3]: -0.022
- log2 fold change [4]: -0.037
- log2 fold change [5]: 0.054

Target: NONO (UniProt Q15233)
- log2 fold change [1]: -0.047
- log2 fold change [2]: 0.02
- log2 fold change [3]: 0.015
- log2 fold change [4]: 0.026
- log2 fold change [5]: 0.074

Target: NUDT4 (UniProt Q9NZJ9)
UniProt Q9NZJ9, sequence (Q9NZJ9 whole entry, looked up): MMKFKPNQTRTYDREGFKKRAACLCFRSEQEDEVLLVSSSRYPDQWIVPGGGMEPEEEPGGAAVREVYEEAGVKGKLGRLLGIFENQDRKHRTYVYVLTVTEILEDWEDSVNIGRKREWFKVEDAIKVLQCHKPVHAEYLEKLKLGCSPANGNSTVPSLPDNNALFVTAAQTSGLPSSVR
- log2 fold change [1]: 0.037
- log2 fold change [2]: -0.025
- log2 fold change [3]: 0.004
- log2 fold change [4]: 0.075
- log2 fold change [5]: 0.242

Target: MYCBP (UniProt Q99417)
UniProt Q99417, sequence (Q99417 whole entry, looked up): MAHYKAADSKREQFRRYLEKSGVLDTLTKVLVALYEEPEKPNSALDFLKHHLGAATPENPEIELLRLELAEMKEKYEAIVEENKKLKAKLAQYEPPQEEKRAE
- log2 fold change [1]: 0.043
- log2 fold change [2]: -0.087
- log2 fold change [3]: -0.013
- log2 fold change [4]: -0.022
- log2 fold change [5]: -0.27

Target: PAN2 isoform 2 (UniProt Q504Q3)
- log2 fold change [1]: -0.108
- log2 fold change [2]: 0.086
- log2 fold change [3]: -0.004
- log2 fold change [4]: -0.044
- log2 fold change [5]: 0.007

Target: PARD3 (UniProt Q8TEW0)
- log2 fold change [1]: 0.078
- log2 fold change [2]: 0.063
- log2 fold change [3]: -0.028
- log2 fold change [4]: 0.09
- log2 fold change [5]: -0.024

Target: MYO1D (UniProt O94832)
- log2 fold change [1]: -0.006
- log2 fold change [2]: 0.002
- log2 fold change [3]: 0.015
- log2 fold change [4]: -0.006
- log2 fold change [5]: 0.02

Target: NCAPG2 (UniProt Q86XI2)
UniProt Q86XI2, sequence (Q86XI2 whole entry, looked up): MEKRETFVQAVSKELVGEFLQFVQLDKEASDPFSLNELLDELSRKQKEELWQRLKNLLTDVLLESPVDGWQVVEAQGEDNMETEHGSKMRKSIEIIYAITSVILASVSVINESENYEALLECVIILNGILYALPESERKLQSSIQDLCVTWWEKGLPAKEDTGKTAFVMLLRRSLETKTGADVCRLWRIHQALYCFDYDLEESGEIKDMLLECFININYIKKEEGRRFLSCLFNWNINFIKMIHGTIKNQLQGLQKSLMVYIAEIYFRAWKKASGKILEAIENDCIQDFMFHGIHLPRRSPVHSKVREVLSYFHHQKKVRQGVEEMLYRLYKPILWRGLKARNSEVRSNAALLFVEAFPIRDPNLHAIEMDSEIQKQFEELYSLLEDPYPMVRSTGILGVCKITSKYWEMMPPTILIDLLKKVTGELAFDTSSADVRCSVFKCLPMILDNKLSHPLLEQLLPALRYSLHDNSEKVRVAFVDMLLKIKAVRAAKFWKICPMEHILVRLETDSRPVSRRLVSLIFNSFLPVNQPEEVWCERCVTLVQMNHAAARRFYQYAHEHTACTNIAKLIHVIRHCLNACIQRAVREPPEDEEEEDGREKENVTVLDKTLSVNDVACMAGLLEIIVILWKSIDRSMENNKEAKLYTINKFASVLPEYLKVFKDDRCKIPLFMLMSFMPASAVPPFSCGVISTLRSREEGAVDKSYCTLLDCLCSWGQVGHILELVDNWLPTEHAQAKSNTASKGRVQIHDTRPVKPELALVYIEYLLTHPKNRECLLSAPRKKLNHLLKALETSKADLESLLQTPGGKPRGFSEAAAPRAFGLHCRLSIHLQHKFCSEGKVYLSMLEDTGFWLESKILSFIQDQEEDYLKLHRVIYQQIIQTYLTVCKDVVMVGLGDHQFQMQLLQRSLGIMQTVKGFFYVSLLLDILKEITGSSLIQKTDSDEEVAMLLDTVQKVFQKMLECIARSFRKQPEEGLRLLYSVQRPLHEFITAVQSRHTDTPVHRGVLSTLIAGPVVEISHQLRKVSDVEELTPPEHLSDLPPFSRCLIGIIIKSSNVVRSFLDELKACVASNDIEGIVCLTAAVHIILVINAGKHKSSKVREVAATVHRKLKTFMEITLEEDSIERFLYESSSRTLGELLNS
- log2 fold change [1]: -0.074
- log2 fold change [2]: -0.04
- log2 fold change [3]: 0.019
- log2 fold change [4]: 0.025
- log2 fold change [5]: 0.001

Target: NEXN (UniProt Q0ZGT2)
UniProt Q0ZGT2, sequence (Q0ZGT2 whole entry, looked up): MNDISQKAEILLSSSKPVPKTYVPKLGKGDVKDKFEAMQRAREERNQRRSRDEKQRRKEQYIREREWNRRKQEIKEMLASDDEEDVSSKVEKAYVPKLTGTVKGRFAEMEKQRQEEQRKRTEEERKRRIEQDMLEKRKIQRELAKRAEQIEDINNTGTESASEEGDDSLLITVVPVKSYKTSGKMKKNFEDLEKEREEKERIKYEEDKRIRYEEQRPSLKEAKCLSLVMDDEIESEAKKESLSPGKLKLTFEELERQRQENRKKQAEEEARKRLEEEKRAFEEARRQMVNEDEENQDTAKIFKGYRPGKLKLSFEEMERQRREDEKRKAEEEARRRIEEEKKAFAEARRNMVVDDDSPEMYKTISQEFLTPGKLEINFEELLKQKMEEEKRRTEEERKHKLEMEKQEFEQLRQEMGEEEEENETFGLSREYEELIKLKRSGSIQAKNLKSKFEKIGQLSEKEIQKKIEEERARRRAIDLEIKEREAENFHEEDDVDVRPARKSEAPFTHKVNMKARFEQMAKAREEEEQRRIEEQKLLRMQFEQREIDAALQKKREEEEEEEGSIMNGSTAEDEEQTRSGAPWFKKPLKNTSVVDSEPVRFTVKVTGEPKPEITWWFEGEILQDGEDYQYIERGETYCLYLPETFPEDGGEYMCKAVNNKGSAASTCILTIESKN
- log2 fold change [1]: -0.31
- log2 fold change [2]: 0.335
- log2 fold change [3]: 0.271
- log2 fold change [4]: -0.083
- log2 fold change [5]: -0.22

Target: MTA1 (UniProt Q13330)
- log2 fold change [1]: 0.005
- log2 fold change [2]: -0.01
- log2 fold change [3]: 0.01
- log2 fold change [4]: 0.055
- log2 fold change [5]: 0.012

Target: MRPL58 (UniProt Q14197)
- log2 fold change [1]: 0.011
- log2 fold change [2]: 0.029
- log2 fold change [3]: 0.075
- log2 fold change [4]: -0.002
- log2 fold change [5]: 0.081

Target: NUCB2 (UniProt P80303)
- log2 fold change [1]: 0.041
- log2 fold change [2]: -0.005
- log2 fold change [3]: -0.011
- log2 fold change [4]: -0.021
- log2 fold change [5]: 0.079

Target: PANK1 (UniProt Q8TE04)
- log2 fold change [1]: -0.071
- log2 fold change [2]: -0.056
- log2 fold change [3]: 0.178
- log2 fold change [4]: -0.077
- log2 fold change [5]: 0.076

Target: NCOR1 (UniProt O75376)
- log2 fold change [1]: -0.009
- log2 fold change [2]: 0.002
- log2 fold change [3]: 0.035
- log2 fold change [4]: 0.015
- log2 fold change [5]: 0.001

Target: MTOR (UniProt P42345)
- log2 fold change [1]: -0.022
- log2 fold change [2]: 0.004
- log2 fold change [3]: 0.013
- log2 fold change [4]: 0.014
- log2 fold change [5]: 0.029

Target: NDUFS1 isoform 2 (UniProt P28331)
UniProt P28331, sequence (P28331 whole entry, looked up): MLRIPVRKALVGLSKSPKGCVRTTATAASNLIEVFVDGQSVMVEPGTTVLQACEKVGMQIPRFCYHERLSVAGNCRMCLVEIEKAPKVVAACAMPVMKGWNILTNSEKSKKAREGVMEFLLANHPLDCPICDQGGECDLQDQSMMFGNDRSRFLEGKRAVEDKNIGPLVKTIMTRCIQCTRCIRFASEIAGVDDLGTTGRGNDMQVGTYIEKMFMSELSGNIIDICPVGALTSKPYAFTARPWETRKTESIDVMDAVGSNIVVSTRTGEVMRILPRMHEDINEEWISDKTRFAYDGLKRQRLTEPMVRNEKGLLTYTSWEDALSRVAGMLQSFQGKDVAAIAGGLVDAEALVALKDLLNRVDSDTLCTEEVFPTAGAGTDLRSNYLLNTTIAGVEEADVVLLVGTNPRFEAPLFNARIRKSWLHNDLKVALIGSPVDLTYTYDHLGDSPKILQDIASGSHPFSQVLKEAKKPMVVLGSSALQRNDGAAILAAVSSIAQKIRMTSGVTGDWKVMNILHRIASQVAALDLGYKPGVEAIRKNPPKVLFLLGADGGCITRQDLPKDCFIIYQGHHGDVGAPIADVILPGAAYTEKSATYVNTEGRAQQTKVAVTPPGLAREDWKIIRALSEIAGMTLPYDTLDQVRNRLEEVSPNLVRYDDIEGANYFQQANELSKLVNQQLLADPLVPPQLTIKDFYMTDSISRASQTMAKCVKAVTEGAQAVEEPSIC
- log2 fold change [1]: 0.009
- log2 fold change [2]: -0.003
- log2 fold change [3]: 0.022
- log2 fold change [4]: 0.013
- log2 fold change [5]: 0.035

Target: ORC2 (UniProt Q13416)
- log2 fold change [1]: -0.052
- log2 fold change [2]: -0.011
- log2 fold change [3]: -0.012
- log2 fold change [4]: 0.025
- log2 fold change [5]: 0.044

Target: PAK4 (UniProt O96013)
UniProt O96013, sequence (O96013 whole entry, looked up): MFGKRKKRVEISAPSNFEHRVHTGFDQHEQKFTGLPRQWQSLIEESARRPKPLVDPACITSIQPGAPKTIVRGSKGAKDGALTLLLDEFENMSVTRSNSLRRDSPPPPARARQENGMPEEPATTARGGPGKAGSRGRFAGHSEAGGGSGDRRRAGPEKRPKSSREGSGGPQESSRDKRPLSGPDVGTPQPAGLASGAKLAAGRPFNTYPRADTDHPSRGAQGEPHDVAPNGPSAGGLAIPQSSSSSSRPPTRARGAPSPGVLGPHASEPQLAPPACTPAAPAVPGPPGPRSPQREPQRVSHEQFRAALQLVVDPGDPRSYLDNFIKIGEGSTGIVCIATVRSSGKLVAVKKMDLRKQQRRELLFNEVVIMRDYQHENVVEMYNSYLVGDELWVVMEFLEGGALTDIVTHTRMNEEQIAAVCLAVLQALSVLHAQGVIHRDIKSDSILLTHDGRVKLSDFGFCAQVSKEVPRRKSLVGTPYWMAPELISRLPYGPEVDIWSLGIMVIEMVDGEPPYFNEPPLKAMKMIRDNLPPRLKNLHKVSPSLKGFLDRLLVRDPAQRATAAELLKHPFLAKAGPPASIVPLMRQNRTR
- log2 fold change [1]: -0.06
- log2 fold change [2]: -0.03
- log2 fold change [3]: -0.018
- log2 fold change [4]: -0.021
- log2 fold change [5]: -0.14

Target: NTMT1 (UniProt Q9BV86)
UniProt Q9BV86, sequence (Q9BV86 whole entry, looked up): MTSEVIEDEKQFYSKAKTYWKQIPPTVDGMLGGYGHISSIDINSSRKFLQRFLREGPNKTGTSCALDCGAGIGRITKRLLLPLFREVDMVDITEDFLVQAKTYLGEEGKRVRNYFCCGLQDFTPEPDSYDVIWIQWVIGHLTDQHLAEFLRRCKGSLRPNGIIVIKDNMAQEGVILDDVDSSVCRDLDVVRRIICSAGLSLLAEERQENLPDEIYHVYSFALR
- log2 fold change [1]: -0.01
- log2 fold change [2]: -0.036
- log2 fold change [3]: -0.019
- log2 fold change [4]: 0.02
- log2 fold change [5]: 0.098

Target: NSUN2 (UniProt Q08J23)
- log2 fold change [1]: -0.016
- log2 fold change [2]: 0.011
- log2 fold change [3]: -0.009
- log2 fold change [4]: 0.021
- log2 fold change [5]: 0.019

Target: NOC2L (UniProt Q9Y3T9)
- log2 fold change [1]: 0.004
- log2 fold change [2]: -0.019
- log2 fold change [3]: 0.009
- log2 fold change [4]: 0.324 (active)
- log2 fold change [5]: -0.012
